Source: PubChem BioAssay (National Center for Advancing Translational Sciences (NCATS))
This is a sample that favours compounds with a hit; in the whole collection about 11% have one here.
HPGD inh: blocks human HPGD enzyme activity; P15428; purified HPGD, NADH fluorescence kinetic, PGE2 substrate; Potency, µM, usual class: inhibitors; 150,000 compounds, 4.3% hits; AID 894
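NADH formation kinetics: reaction with 30 uM PGE2 and 1 mM NAD+ (final), 20 nM enzyme, Tris-HCl pH 8 with Tween 20, after 15 min compound preincubation at room temperature. Fluorescence change, last versus first of five reads.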
ALDH1A1 block: inhibitors of human aldehyde dehydrogenase 1A1; Potency, µM (titrated, usually from 75.3 µM), most hits filed as inhibitors; P00352; 220,000 compounds, 7.3% hits; Purified ALDH1A1, NADH fluorescence, propionaldehyde substrate; AID 1030
Target sequence (P00352 whole entry, looked up): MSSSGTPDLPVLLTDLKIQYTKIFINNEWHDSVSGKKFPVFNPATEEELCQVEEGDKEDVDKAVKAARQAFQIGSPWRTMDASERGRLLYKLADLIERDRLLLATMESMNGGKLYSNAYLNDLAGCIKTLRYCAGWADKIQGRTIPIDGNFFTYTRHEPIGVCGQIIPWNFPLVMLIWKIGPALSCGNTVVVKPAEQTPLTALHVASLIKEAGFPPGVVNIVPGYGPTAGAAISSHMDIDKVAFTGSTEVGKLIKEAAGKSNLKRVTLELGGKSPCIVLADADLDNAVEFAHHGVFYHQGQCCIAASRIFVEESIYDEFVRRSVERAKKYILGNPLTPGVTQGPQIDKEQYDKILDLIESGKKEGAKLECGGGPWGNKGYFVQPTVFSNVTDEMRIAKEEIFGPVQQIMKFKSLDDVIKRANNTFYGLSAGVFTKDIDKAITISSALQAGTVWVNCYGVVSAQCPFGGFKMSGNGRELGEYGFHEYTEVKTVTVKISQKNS
PNC inhibitor: inhibitors of perinucleolar compartment assembly; 140,000 compounds, 3.1% hits; activity change (PNC), negative = inhibition, % at 10 µM; PC3M PTB-GFP, PNC prevalence imaging, 16 h; active compounds read low;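 active means readout at or below -70, meaning at least 70% loss of cells showing the perinucleolar compartment, a nuclear body marking cancer cells; inconclusive means readout between -30 and a set limit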
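Read-out is percentage of cells bearing a perinucleolar compartment, from automated 20x imaging of fixed, Hoechst-stained PC3M PTB-GFP cells. Cells were seeded 4 h, then exposed 16 h to compound (23 nl of library stock) in duplicate plates.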
JMJD2E inh: blocks human JMJD2E demethylase activity. B2RXH2. Potency, µM (top dose mostly 57.1 µM), most hits filed as inhibitors. 230,000 compounds, 1.6% hits. JMJD2E catalytic domain, FDH-coupled NADH fluorescence (FDH is formaldehyde dehydrogenase); further: nearly all actives have a fitted effect of over 50% in size
Numbers stand for hits; i = inactive; ? = inconclusive; nt = no result given; ! = a repeat was not active; [ ] = dose if it differs, or a comment. Unless noted, the call rests on the fitted dose curve; in most records, active means well fitted inhibition curve with a large enough effect (not every such curve was filed as active); inconclusive means small, poorly fitted or top-dose-only effect, or another doubt; inactive means no such curve, though single readings can be large or run the other way.

SMILES	HPGD inh	ALDH1A1 block	PNC inhibitor	JMJD2E inh
COc1ccc(C(=O)C2CCCN(C3CSCCSC3)C2)c(OC)c1 (stereo not drawn)	nt	14µM	nt	i
CCOC(=O)C1OC1(C)c1ccccc1 (stereo not drawn)	i	i	nt	nt
COc1cc(CNC(=O)CCCC/C=C\C(C)C)ccc1O	i	3.5µM	nt	?
N[C@@H](Cc1cc(Br)c(O)c(Br)c1)C(=O)O	i	?	i	i
CCOP(=O)(c1ccccc1)c1nc(-c2ccc(F)cc2)oc1N1CCCCC1 (stereo not drawn)	i	i	-87	?
CCC(C)C(=O)OC1C[C@@]2(C)C(c3ccoc3)OC(=O)CC23OC2(C)OC34C(OC(=O)C(C)C)[C@]3(O)C(OC(=O)C5(C)OC5C)[C@]5(C)CC3(O)[C@](C)(C5CC(=O)OC)C14O2 (stereo partly drawn)	i	i	nt	i
COc1ccc(C(=O)CN2CCCCC2)cc1	nt	?	nt	i
CN(C)CCC=C1c2ccccc2CCc2ccccc21	i	18µM!	i	?
CCCN1CCC[C@@H]2Cc3cn[nH]c3C[C@H]21	i	i	nt	nt
COCCN1C(=O)NC(=O)/C(=C\c2ccc(Br)cc2)C1=O	nt	?	nt	i
O=C1CC(N2CC=C(c3ccccc3)CC2)C(=O)N1c1ccc(F)cc1 (stereo not drawn)	i	?	i	?
CN(C)C1C(=O)C(C(N)=O)=C(O)[C@@]2(O)C(=O)C3=C(O)c4c(O)ccc(Cl)c4[C@](C)(O)C3CC12 (stereo partly drawn)	?	i	nt	i
COc1ccc(C(=O)C2CCCN(C3CSCCSC3)C2)c(C)c1 (stereo not drawn)	nt	14µM	nt	i
CCNCCC1(CC)C(=O)NC(=O)NC1=O	i	i[13.5 µM]	nt	nt
O=C1CC[C@@]2(O)C3Cc4ccc(O)c5c4C2(CCN3CC2CC2)[C@H]1O5 (stereo partly drawn)	i	i	nt	i
O=C1NC(=O)C(=Cc2cc(Cl)ccc2OCc2ccc(C(=O)O)cc2)C(=O)N1	nt	i	nt	?
c1ccc(N2CC[C@@]3(CCCNC3)C2)cc1	i	?	nt	nt
CSc1ncc(/C=C2/C(=O)NC(=O)N(C3CCCCC3)C2=O)cn1	?	i	?	22µM
CC1CCN(C(=O)CCl)CC1	i	0.35µM	i	i
N#CC(C#N)=Cc1ccc([N+](=O)[O-])c(O)c1	16µM	16µM	nt	?
Cc1cccc(N2C(=O)NC(=O)/C(=C\C=C\c3ccco3)C2=O)c1	nt	nt	nt	i
O=C(O)c1cccc2nc3ccccc3nc12	nt	?	nt	i
C1CNC2NCCNC2N1 (stereo not drawn)	i	i	-100	i
CC[C@@H](CO)NC(=O)[C@@H]1C=C2c3cccc4c3c(cn4C)C[C@H]2N(C)C1	?	3.2µM	?	?
CC1CCc2c(sc3nc(CSc4n[nH]c(N)n4)[nH]c(=O)c23)C1 (stereo not drawn)	i	?	-95	i
SMILES	HPGD inh	ALDH1A1 block	PNC inhibitor	JMJD2E inh
CCOC(=O)C1=C(N)OC2=C(C(=O)CCC2)C12C(=O)N(CC(N)=O)c1ccccc12 (stereo not drawn)	i	i	i	i
COc1cc(/C=N/NC(=O)CN2CCCCC2)ccc1OCc1ccccc1	i	22µM	i	?
CC1=C(C(=O)O)N2C(=O)[C@@H](NC(=O)CCCC(=O)O)[C@H]2SC1	nt	i	nt	i
O=C(O)c1ccccc1C(=O)O	i	28µM	nt	nt
CCCCN1C(=O)NC(=O)/C(=C/c2cnc(SC)nc2)C1=O	20µM	i	i	25µM
COc1c(C)cc(C(=O)C2CCCN(Cc3ccccn3)C2)cc1C (stereo not drawn)	nt	32µM	nt	i
Cc1cccc(N2C(=O)NC(=O)/C(=C/c3ccc([N+](=O)[O-])o3)C2=O)c1	13µM	i	i	i
CCCCCCCCCCCCC/C=C/[C@@H](O)[C@@H](N)COP(=O)(O)O	i	i	nt	i
COC(=O)c1ccccc1OP1(=O)COc2ccccc2OC1	i	i	i	i
Nc1c(C(=O)NCC2CCCO2)c2nc3ccccc3nc2n1Cc1ccco1 (stereo not drawn)	nt	nt	nt	i
Nn1c(COc2ccc(Cl)cc2)n[nH]c1=S	nt	25µM	nt	?
CC(=O)C1C2c3ccccc3OC1(C)N=c1s/c(=C/c3cn(C)nc3C)c(=O)n12 (stereo not drawn)	28µM	10µM	?	i
CC/C=C\C[C@@H](/C=C/C=C\C/C=C\C/C=C\CCCC(=O)O)OO	i	i	nt	i
C[N+]1(C)C2CCC1CC(OC(=O)c1c[nH]c3ccccc13)C2 (stereo not drawn)	i	22µM	nt	i
C=C1CC[C@H](O)C/C1=C/C=C1\CCC[C@]2(C)[C@H]1CC[C@H]2[C@@H](C)CCCC(C)C	i	i	nt	i
c1csc(-c2nnc(Cc3cccc4ccccc34)o2)c1	18µM	i	i	i
CCCOc1ccc(N2C(=O)CC(N3CC=C(c4ccccc4)CC3)C2=O)cc1 (stereo not drawn)	nt	10µM	nt	i
NNS(=O)(=O)c1ccc(Sc2ccccn2)c([N+](=O)[O-])c1	nt	?	nt	i
CCC1CN2CCC1CC2C(Oc1cc2ccccc2c2ccccc12)c1ccnc2ccc(O)cc12 (stereo not drawn)	nt	i[13.5 µM]	nt	nt
NNc1nncn1N	i	i[13.5 µM]	nt	nt
O=C1NC(=O)C(=Cc2coc3ccc(O)cc3c2=O)C(=O)N1	nt	3.5µM	nt	18µM
O=C1NC(=O)N(c2ccc(Cl)cc2)C(=O)/C1=C\c1ccc(Sc2nc3ccccc3[nH]2)o1	10µM	?	i	i
CCOC(=O)C1C(C=C(C)C)C1(C)C (stereo not drawn)	i	i	nt	i
O=C(O)c1ccc[nH]c1=S	nt	nt	nt	18µM
CC(N=Cc1c(O)[nH]c(=O)[nH]c1=O)c1ccccc1 (stereo not drawn)	28µM	?	i	i
SMILES	HPGD inh	ALDH1A1 block	PNC inhibitor	JMJD2E inh
CN(C)CCCNc1c2c(nc3ccc(Cl)cc13)CCCC2	i	i[13.5 µM]	nt	nt
C=C(C)[C@H]1CN[C@H](C(=O)O)[C@H]1CC(=O)O	16µM!	20µM!	nt	i
N#CC(C#N)=Cc1ccc(C=C(C#N)C#N)cc1	nt	0.35µM	nt	16µM
O=C(CNC(=O)c1ccc(Br)cc1)NCC(=O)OCC(=O)c1ccc([N+](=O)[O-])cc1	i	1µM	i	i
CC(=O)O[C@H]1CC[C@H]2[C@@H]3CCC4=C[C@@H](C5SCCS5)[C@H](OC(C)=O)C[C@]4(C)[C@H]3CC[C@@]12C	i	i[13.5 µM]	nt	nt
O=C(O)C[C@H]1NCc2cc3ccccc3nc21	i	i[13.5 µM]	nt	nt
CC[C@H](CO)NC(=O)[C@H]1C=C2c3cccc4[nH]cc(c34)C[C@@H]2N(C)C1	?	i	nt	?
CCOC(=O)CC(NC(=O)C(Cc1ccc(N(CCCl)CCCl)cc1)NC(C)=O)C(=O)OCC (stereo not drawn)	nt	25µM	nt	10µM
CCCOC(=O)[C@@H]1[C@@H](C(=O)O)[C@H]2CC[C@@H]1O2	i	i[13.5 µM]	nt	nt
NC(Cc1ccc(N(CCCl)CCCl)cc1)C(=O)O (stereo not drawn)	i	32µM	nt	20µM!
COc1ccc(NC(=O)N2CCC3(CC2)OCCO3)cc1	nt	i	nt	i
